“And” between values parts separate entries of the source, which are not always exact repeats. Equal entries are not always repeated. Inconclusive results are not listed.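 How the source made its calls, unless noted: active means compounds whose dose series gives a full or clear partial fitted curve of increased nuclear translocation; inconclusive means weak partial curve or effect only at the top dose; inactive means no dose-dependent translocation response.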
Tested on: not listed separately
Test: Stat Signaling Pathway (AID 446; active means well fitted curve in either direction with a large enough effect, not every such curve was filed as active;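 further: ME-180 cervical cancer cells given 40 pM IL-6 alongside compound; SIE-controlled beta-lactamase reporter measured as 460/530 nm FRET emission ratio; on the % scale 0 is the no-effect control and ±100 the full control effect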)
Settings: ME-180 SIE beta-lactamase reporter, IL-6 stimulated, 5 h; at 17.2 µM (top of the series)
Procedure, shortened: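 Reporter line: ME-180 cervical carcinoma, SIE-beta-lactamase. Treatment: compound with 40 pM IL-6, 5 hrs, 37 C, in low-serum OPTI-MEM with 10 mM HEPES pH 7.3. Detection: 460/530 nm fluorescence.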

activity, negative = inhibition, inactive:
CC(=O)N1CCN(c2ccc(OC[C@@H]3CO[C@@](Cn4ccnc4)(c4ccc(Cl)cc4Cl)O3)cc2)CC1 -12.7%, Cc1nnc(SCC2=C(C(=O)O)N3C(=O)[C@@H](NC(=O)Cn4cnnn4)[C@@H]3SC2)s1 8.89%, CN1[C@@H]2CC[C@H]1CC(OC(=O)[C@@H](CO)c1ccccc1)C2 (stereo partly drawn) 10.3% and 3.29%, C(=C/c1ccccc1)/CN1CCN(C(c2ccccc2)c2ccccc2)CC1 -6.97%

Same assay, conditions: ME-180 (cervical carcinoma) SIE beta-lactamase reporter, IL-6 stimulated, 5 h; at 38 µM (top of the series)

activity, negative = inhibition, inactive:
CC(=O)N1CCN(c2ccc(OC[C@@H]3CO[C@@](Cn4ccnc4)(c4ccc(Cl)cc4Cl)O3)cc2)CC1 -11.9%, Cc1nnc(SCC2=C(C(=O)O)N3C(=O)[C@@H](NC(=O)Cn4cnnn4)[C@@H]3SC2)s1 -5.18%, CN1[C@@H]2CC[C@H]1CC(OC(=O)[C@@H](CO)c1ccccc1)C2 (stereo partly drawn) 27.8% and 8.42%, C(=C/c1ccccc1)/CN1CCN(C(c2ccccc2)c2ccccc2)CC1 12.7%

Target: Glucocorticoid receptor (Homo sapiens) (UniProt P04150)
Sequence (P04150 whole entry, looked up): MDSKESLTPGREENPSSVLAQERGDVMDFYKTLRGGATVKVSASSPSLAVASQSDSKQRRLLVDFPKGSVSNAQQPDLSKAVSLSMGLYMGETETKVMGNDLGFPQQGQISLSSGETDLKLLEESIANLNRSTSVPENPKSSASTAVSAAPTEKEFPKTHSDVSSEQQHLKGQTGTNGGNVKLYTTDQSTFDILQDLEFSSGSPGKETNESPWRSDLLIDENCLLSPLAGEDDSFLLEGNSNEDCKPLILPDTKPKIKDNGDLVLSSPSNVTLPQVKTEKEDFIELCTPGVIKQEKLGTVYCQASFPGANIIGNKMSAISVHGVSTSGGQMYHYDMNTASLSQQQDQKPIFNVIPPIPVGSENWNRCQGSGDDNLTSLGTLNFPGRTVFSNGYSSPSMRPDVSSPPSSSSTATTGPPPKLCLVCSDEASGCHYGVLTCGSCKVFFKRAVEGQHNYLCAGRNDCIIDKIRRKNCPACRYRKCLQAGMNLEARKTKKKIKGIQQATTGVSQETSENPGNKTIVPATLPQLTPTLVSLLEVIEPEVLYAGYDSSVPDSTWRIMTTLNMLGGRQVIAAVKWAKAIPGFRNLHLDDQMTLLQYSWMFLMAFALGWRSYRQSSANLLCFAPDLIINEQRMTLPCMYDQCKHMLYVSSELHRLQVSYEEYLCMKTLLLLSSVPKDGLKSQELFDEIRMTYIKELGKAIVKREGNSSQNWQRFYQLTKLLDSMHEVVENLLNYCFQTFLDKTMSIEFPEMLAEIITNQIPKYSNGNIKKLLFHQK
Test: GR-GFP Redistribution (AID 450); further: potency means the concentration at half of the fitted maximal effect
Settings: U2OS GR-GFP nuclear translocation, laser cytometry, 2 h

Potency, inactive:
COC(=O)CC[C@@H](C)[C@@H]1CC[C@@H]2[C@@H]3CC[C@H]4C[C@@H](O)CC[C@@]4(C)[C@@H]3CC[C@]21C > 46 µM, CC(=O)N1CCN(c2ccc(OC[C@@H]3CO[C@@](Cn4ccnc4)(c4ccc(Cl)cc4Cl)O3)cc2)CC1 > 46 µM and > 20.6 µM, N#CCCn1c(=O)c(-c2ccccc2)nc2cnc(N3CCNCC3)nc21 > 9.22 µM, NCCNc1ncnc2ccc(Cl)cc12 > 46 µM, O=C(NCCO)c1ccc(Cl)cc1 > 46 µM, O=c1cc(CF)[nH]c(=S)[nH]1 > 46 µM, c1ccc2cc(-c3cc(-c4cc(-c5ccc6ccccc6c5)on4)no3)ccc2c1 > 46 µM, OC[C@H](S)CS > 46 µM, O=C(O)c1[nH]c(=O)[nH]c(=O)c1CN1CCCCC1 > 46 µM, CN(C)CN1C(=O)S/C(=C2/C(=O)N(CN(C)C)c3ccccc32)C1=O > 46 µM, COc1ncc2nc(-c3cc(F)cc(F)c3)c(=O)n(CCc3ccccc3)c2n1 > 9.22 µM, NC(=O)c1ncn([C@@H]2O[C@@H](CO)[C@@H](O)[C@H]2O)n1 > 46 µM, CC(C)(C)c1ccc([C@@H](O)CCCN2CCC(C(O)(c3ccccc3)c3ccccc3)CC2)cc1 > 46 µM and > 20.6 µM, O=C(O)/C(=C\c1ccccc1)c1ccccc1 > 46 µM, NCCCc1ccc2oc3ccccc3c2c1 > 46 µM, O=C(O)c1cc(-c2ccc(-c3ccccc3)cc2)nc2cc3ccccc3cc12 > 46 µM, N=c1ccn2c(n1)O[C@@H]1[C@@H](O)[C@H](CO)O[C@H]12 > 46 µM, COc1cc(N=Nc2cccc(S(N)(=O)=O)c2)c2ccccc2c1N > 46 µM, CN(C)c1ccc(-c2nc(N3CCNCC3)c3ccccc3n2)cc1 > 46 µM, CN1C[C@H](c2ccccc2)C(O)([C@]2(c3ccccc3)CN(C)C[C@@H](c3ccccc3)C2=O)[C@H](c2ccccc2)C1 (stereo partly drawn) > 46 µM, CC(CO)(CO)N=Cc1cc(I)cc(I)c1O > 46 µM, C[N+](C)(C)/N=C\c1ccc(O)c(O)c1 > 46 µM, CSc1ccc(NC(=O)Nc2cc(C)ccn2)cc1 > 46 µM, N[C@H](COP(=O)(O)O)C(=O)O > 46 µM, C[C@H](CN(C)C)C(=O)c1ccccc1C(=O)O > 46 µM, O=C(O)c1cc(-c2ccc(-c3ccc(-c4cc(C(=O)O)c5cc(Cl)ccc5n4)cc3)cc2)nc2ccc(Cl)cc12 > 46 µM, Cc1cc2nc([C@H](C)C(=O)c3ccc(Cl)cc3)c(=O)[nH]c2cc1C > 46 µM, NCS(=O)(=O)O > 46 µM, O=C(O)CCCC[C@H]1CCSS1 > 46 µM, O=C(C[n+]1ccc2ccccc2c1)c1ccc2ccc3ccccc3c2c1 > 46 µM, CC(C)c1ccc(O)c(O)c(=O)c1 (tested in a mixture with another compound) > 46 µM, COc1cc2nc(N(C)CCCNC(=O)[C@@H]3CCCO3)nc(N)c2cc1OC > 20.6 µM, C[N+]1(NCC[N@@+]2(C)CCc3ccccc3C2)CCCCC1 > 46 µM, Oc1ccc([C@@H]2CNCCc3c2cc(O)c(O)c3Cl)cc1 > 46 µM, O=C1C=C(N2CCN(c3ccccn3)CC2)C(=O)c2c(O)ccc(O)c21 > 46 µM

From PubChem BioAssay (NCATS)
